Here are results for 40 compounds from PubChem BioAssay (NCATS).

Unmarked numbers belong to inactive results. Calls of active or inactive are those of the source. The rule behind the calls is not given here.
Potency is the fitted concentration of half-maximal effect.

This test deals with HIV-1 nucleocapsid protein NCp7 (binding to TG oligonucleotide). Kind of test: HIV Nucleocapsid (AID 346).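 Note: potency is for inhibitors that block NC binding and lower polarization.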 The settings on record: HIV-1 NC / fluorescein-TGTGTGTG probe, fluorescence polarization. The method, boiled down:
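NCp7 100 nM + fluorescein TG4xF 10 nM; Hepes pH 7.5/250mM NaCl/1uM ZnCl2/0.004% PEG 20000; 1 hr RT; FP, 45 s exposure; oligo-only wells as negative control.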
(Polarisation of emitted light reports the rotation of a fluorescent probe.)
As to `CS(=O)(=O)Nc1cccc(-c2cncnc2Nc2ccccc2)c1`, the Potency is above 20 µM. In the case of `Cc1nc2cnc(Nc3ccccc3)nc2n(Cc2cccs2)c1=O`, the Potency was above 20 µM.

As to `COc1ccc(-n2c(=O)c(-c3cccc(F)c3)nc3cncnc32)cc1`, the Potency is above 20 µM. Regarding `COc1ccc(-c2nc3cnc(Nc4ccccc4)nc3n(CCC#N)c2=O)cc1`, the Potency was 2.04 µM (active).

Consider `FC(F)(F)c1ccccc1-c1ccc2ncnc(NCCN3CCOCC3)c2c1`, for which the Potency was above 20 µM.

As for `COc1cccc(Cn2c(=O)c(-c3cc(F)cc(F)c3)nc3cncnc32)c1`, the Potency is above 20 µM. With `CN1CCN(c2ncnc3ccc(-c4ccccc4C#N)cc23)CC1` the figure was above 20 µM. In the case of `Cn1cccc1C(=O)N1CCC2(CC1)CCN(c1ccncc1)CC2`, the Potency is above 20 µM.

As for `Cc1nc2cnc(N3CCOCC3)nc2n(C)c1=O`, the Potency was above 20 µM.

As for `COCC(=O)N1CCC2(CC1)CCN(c1ncccn1)CC2`, the Potency is above 20 µM. For `Cc1noc(C)c1-c1cc(NCc2cccs2)ncn1`, the Potency was above 20 µM.

As for `c1ccc(Nc2nc(-c3ccc4c(c3)OCO4)nc3ccccc23)cc1`, the Potency is above 20 µM. As for `COc1cccc(-c2ccc3ncnc(NCc4ccccc4)c3c2)c1`, the figure is above 20 µM.

Take `COc1cccc(Cn2c(=O)c(C)nc3cnc(Oc4ccccc4)nc32)c1`: the Potency was above 20 µM. With `COCC(=O)N1CCC2(CCCN(c3ccncc3)C2)CC1`, the Potency is above 20 µM.

Regarding `O=S(=O)(c1ccccc1)N1CCC[C@@]2(CCN(Cc3cc(C(F)(F)F)cc(C(F)(F)F)c3)C2)C1`, the Potency was above 20 µM. For `CN(C)C(=O)c1ccc(-c2nc(Nc3ccccc3)c3ccccc3n2)cc1`, the Potency is above 20 µM. Consider `CC(=O)N1CCC2(CC1)CCN(c1ccccn1)CC2`, for which the Potency was above 4 µM.

In the case of `O=C(c1ccco1)N1CCC2(CC1)CCN(c1ccc(-c3ccccc3)cc1)CC2`, the Potency is above 20 µM. Turning to `COc1cccc(-c2cncnc2NC2CCNCC2)c1`, the Potency was above 20 µM. As for `COC(=O)N1CCC2(CC1)CN(c1cccc(-c3ccccc3)c1)C2`, the Potency was above 20 µM.

As to `O=C(c1ccco1)N1CCC[C@@]2(CCN(c3cccc(-c4ccccc4)c3)C2)C1`, the Potency was above 20 µM. Regarding `COc1ccc(C(=O)N2CCC3(CCCN(Cc4nccs4)C3)CC2)cc1`, the Potency was above 20 µM.

With `CC(=O)N1CCC2(CCN(Cc3ccccc3)CC2)CC1`, the Potency is above 20 µM. For the compound `COc1ccccc1CNc1ncncc1-c1ccc(N(C)C)cc1`, the Potency was above 20 µM. With `CC(C)NC(=O)N1CC2(CCN(C(=O)c3ccco3)CC2)C1`, the Potency is above 20 µM. As for `O=S(=O)(c1ccccc1)N1CCC2(CCCN(C(c3ccccc3)c3ccccc3)C2)CC1`, the Potency was above 20 µM. As for `Cc1cccc(CNc2ncnc3ccc(-c4ccoc4)cc23)c1`, the Potency was above 20 µM. As for `O=C(c1ccncc1)N1CCC2(CC1)CN(c1ccncc1)C2`, the Potency is above 20 µM. For the compound `COc1ncc2nc(CCc3ccccc3)c(=O)n(Cc3ccc(F)cc3)c2n1`, the Potency is above 20 µM. As for `O=C(c1cnccn1)N1CCC2(CC1)CN(c1ccccc1)C2`, the figure is above 20 µM; as for `O=C(Nc1ccccc1)N1CCCC2(CCN(C(=O)c3csnn3)CC2)C1`, above 20 µM. For `CN1CCN(c2ncncc2-c2ccccc2C(F)(F)F)CC1`, the Potency is above 20 µM. For `Cc1noc(C)c1-c1ccc2ncnc(N(C)Cc3ccco3)c2c1`, the Potency was above 20 µM. In the case of `O=C(Nc1cccc(F)c1)N1CC[C@@]2(CCCN(C(=O)c3cccc(F)c3)C2)C1`, the Potency was above 20 µM. `COc1ccc(NC(=O)N2CCCC3(CCN(S(C)(=O)=O)CC3)C2)cc1`: the Potency is above 20 µM. With `Cc1noc(C)c1C(=O)N1CCC[C@@]2(CCN(Cc3ccccc3)C2)C1`, the Potency was above 20 µM.

As for `N#Cc1cccc(NC(=O)N2CCCC3(CCN(C(=O)c4cc(C(F)(F)F)cc(C(F)(F)F)c4)CC3)C2)c1`, the Potency was above 20 µM. With `Cc1cccc(CNc2cc(-c3ccccc3C)ncn2)c1`, the Potency is above 20 µM. In the case of `CN(C)Cc1ccccc1-c1cc(N(C)Cc2ccco2)ncn1`, the Potency is above 20 µM.
